Holding throughout (assay): NCI-60 one-dose screen, 48 h (100 = growth as untreated, 0 = no growth, -100 = all killed)
The subject of one test is HCT-15 colon. The following applies: 10 µM unless noted.
Another test relates to HT29 colon. Particulars: 10 µM unless noted.
The subject of a further test is SNB-75 CNS. Particulars: 10 µM unless noted.
In the next test the test system is SNB-19 CNS. Particulars: 10 µM unless noted.
A further test concerns U251 CNS. Particulars: 10 µM unless noted.
The test system of the next test is PC-3 prostate. The following applies: 10 µM unless noted.
The next test deals with SK-MEL-5 melanoma. The following applies: 10 µM unless noted.
The test system of the next test is UACC-62 melanoma. The following applies: 10 µM unless noted.
In a further test the test system is LOX IMVI melanoma. The following applies: 10 µM unless noted.
The test system of a further test is SK-MEL-28 melanoma. Particulars: 10 µM unless noted.
The test system of a further test is SK-MEL-2 melanoma. Particulars: 10 µM unless noted.
A further test has as its system UO-31 renal. The following applies: 10 µM unless noted.
The next test has as its system TK-10 renal. Particulars: 10 µM unless noted.
The next test concerns ACHN renal. The following applies: 10 µM unless noted.
A further test concerns CAKI-1 renal. The following applies: 10 µM unless noted.
For another test, the system named is A498 renal. Particulars: 10 µM unless noted.
A further test deals with CCRF-CEM leukemia. The following applies: 10 µM.
The next test has as its system MOLT-4 leukemia. Particulars: 10 µM unless noted.
A further test concerns SN12C renal. The following applies: 10 µM unless noted.
For the next test, the system named is EKVX NSCLC. Particulars: 10 µM.

Each structure is given as a SMILES string. This is part of a sample that, as a whole, favours compounds with a hit. Of some 83,000 tested, about 20% had one in any assay.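 Single-dose data. Exposure time 48 hours. Values below 10 considered active.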 Values without a mark were called inactive. The source made the active and inactive calls.

For the molecule `O=C(/C=C/c1ccc(Cl)cc1)c1ccc(Cl)cc1`, the growth with HCT-15 colon was 94.3%; with HT29 colon, 70.2%; with SNB-75 CNS, 99%; with SNB-19 CNS, 102%; in the test on U251 CNS, 93.8%; in the test with PC-3 prostate, 96.8%. Besides, the growth was 97.3% in the test on SK-MEL-5 melanoma; 90.4% in the test on UACC-62 melanoma; 66.5% with LOX IMVI melanoma; 99.9% in the test on SK-MEL-28 melanoma; 97.2% in the test with SK-MEL-2 melanoma; 76.2% with UO-31 renal. Moreover, the growth in the test on TK-10 renal is 78%; in the test with ACHN renal, 109%; in the test with CAKI-1 renal, 75.7%; in the test with A498 renal it was 82.8%; in the test on CCRF-CEM leukemia, 66.9%; with MOLT-4 leukemia, 81%.

On to `N#Cc1ccc(OCc2nc(N)nc(N)c2-c2ccc(Cl)c(Cl)c2)cc1`, for which the growth with HCT-15 colon was 20.9%; in the test on HT29 colon it was 10.8%; in the test with SNB-75 CNS it was 65.6%; in the test on SNB-19 CNS, 38.2%; in the test with U251 CNS it was 20.5%; in the test with PC-3 prostate, 18.9%. Besides, the growth with SK-MEL-5 melanoma is 23.4%; in the test on UACC-62 melanoma, 12.2%; in the test with LOX IMVI melanoma, 11.1%; in the test with SK-MEL-28 melanoma, 54.4%; in the test with SK-MEL-2 melanoma, 29.8%; with UO-31 renal, 40.4%. Besides, the growth in the test with TK-10 renal was 40.9%; in the test on ACHN renal it was 19.4%; in the test on CAKI-1 renal it was 13.9%; in the test on A498 renal, 38.5%; in the test with CCRF-CEM leukemia, 18.5%; with MOLT-4 leukemia, 22.9%.

Regarding `CN(C)CCOC(=O)C(C)(C)C`, the growth in the test on HCT-15 colon is 101%; in the test with HT29 colon, 99.7%; in the test on SNB-75 CNS it was 100%; in the test with SNB-19 CNS it was 99.4%; in the test with U251 CNS, 102%; in the test with PC-3 prostate, 93.6%. Also, the growth with SK-MEL-5 melanoma is 105%; in the test on UACC-62 melanoma, 93.3%; with LOX IMVI melanoma, 105%; with SK-MEL-28 melanoma, 26%; in the test on SK-MEL-2 melanoma, 103%; in the test on SN12C renal, 102%. Besides, the growth was 102% with TK-10 renal; 98.1% with ACHN renal; 105% with CAKI-1 renal; 103% in the test on A498 renal; 95.9% in the test with MOLT-4 leukemia.

Turning to `O=C(O)COc1ccc([N+](=O)[O-])cc1Cl`, the growth in the test on HCT-15 colon is 94.1%; in the test with HT29 colon, 113%; in the test with SNB-75 CNS it was 94.3%; in the test on SNB-19 CNS, 107%; in the test on U251 CNS, 96.5%; in the test on PC-3 prostate, 97.6%. The growth was 106% in the test on SK-MEL-5 melanoma; 111% in the test on UACC-62 melanoma; 100% in the test on LOX IMVI melanoma; 104% in the test on SK-MEL-28 melanoma; 107% in the test with SK-MEL-2 melanoma; 88.7% in the test with SN12C renal. Further, the growth in the test with UO-31 renal is 105%; in the test with TK-10 renal it was 103%; in the test with ACHN renal, 102%; in the test on A498 renal it was 115%; with CCRF-CEM leukemia it was 88.8%; with MOLT-4 leukemia, 99.2%.

For `CCCCCCCCc1ccc(CCC(N)(CO)CO)cc1`, the growth was -10% (active) in the test with HCT-15 colon; -83.4% (active) in the test on HT29 colon; 57.6% with SNB-75 CNS; 52.5% in the test on SNB-19 CNS; -85.2% (active) in the test on U251 CNS; 37.1% with PC-3 prostate. Also, the growth in the test on SK-MEL-5 melanoma was 90.7%; in the test with UACC-62 melanoma, 86.2%; in the test with LOX IMVI melanoma it was -54% (active); in the test with SK-MEL-28 melanoma it was 92.8%; with EKVX NSCLC it was 54.8%; in the test on UO-31 renal, -7.93% (active). For the same molecule, the growth in the test on TK-10 renal was 16.6%; in the test on ACHN renal it was -37.2% (active); in the test on CAKI-1 renal, 16.1%; in the test on A498 renal, 90.1%; in the test with CCRF-CEM leukemia it was -5.69% (active); with MOLT-4 leukemia, -28.3% (active).

Turning to `CC1(C)N=C(N)N=C(N)N1c1cccc(CCCCOc2ccccc2)c1`, the growth was 58.5% with HCT-15 colon; 11.3% in the test on HT29 colon; 60.8% in the test with SNB-75 CNS; 32.4% in the test with SNB-19 CNS; 11.4% in the test on U251 CNS; -6.9% (active) with PC-3 prostate. Moreover, the growth in the test with SK-MEL-5 melanoma was 17.9%; in the test with UACC-62 melanoma it was 20.8%; with LOX IMVI melanoma it was 15.9%; with SK-MEL-28 melanoma, 39.3%; in the test with SK-MEL-2 melanoma, 70.7%; with TK-10 renal, 24%. The growth in the test with ACHN renal was 35.1%; in the test with CAKI-1 renal it was 67.7%; in the test with A498 renal, 49.7%; in the test on CCRF-CEM leukemia, 13.2%; in the test on MOLT-4 leukemia it was 14.1%.

For `COC(=O)[C@H](Cc1cn(C)cn1)NC(=O)[C@H](Cc1c[nH]c2ccccc12)NC(=O)Nc1cc(C(F)(F)F)cc(C(F)(F)F)c1`, the growth is 27.7% [100 µM] with HCT-15 colon; -84.2% [100 µM] (active) with HT29 colon; -85.5% [100 µM] (active) with SNB-75 CNS; -91% [100 µM] (active) in the test with SNB-19 CNS; -89.5% [100 µM] (active) in the test on U251 CNS; -89.4% [100 µM] (active) with PC-3 prostate. Further, the growth is -51.3% [100 µM] (active) with SK-MEL-5 melanoma; -92.9% [100 µM] (active) in the test on UACC-62 melanoma; -83.5% [100 µM] (active) in the test on LOX IMVI melanoma; -80.3% [100 µM] (active) in the test with SK-MEL-28 melanoma; -82.6% [100 µM] (active) in the test on SK-MEL-2 melanoma; -83.7% [100 µM] (active) with SN12C renal. Moreover, the growth in the test with UO-31 renal is 22.5% [100 µM]; in the test with TK-10 renal, -66.2% [100 µM] (active); with ACHN renal, -38% [100 µM] (active); with A498 renal it was -35.8% [100 µM] (active); in the test with MOLT-4 leukemia it was -45.8% [100 µM] (active).

Take `O=C(N/N=C\c1ccc(-c2ccc(Br)cc2)o1)c1cc2oc(-c3cccc(C(F)(F)F)c3)cc2[nH]1`: the growth with HCT-15 colon is 84.5%; with HT29 colon it was 110%; with SNB-75 CNS it was 72.3%; with SNB-19 CNS it was 97.9%; in the test with U251 CNS it was 84.1%; with PC-3 prostate it was 102%. Also, the growth is 102% in the test on SK-MEL-5 melanoma; 108% with UACC-62 melanoma; 86% in the test with LOX IMVI melanoma; 81.5% with SK-MEL-28 melanoma; 142% with EKVX NSCLC; 107% with SN12C renal. In addition, the growth was 122% in the test with UO-31 renal; 127% in the test with TK-10 renal; 95% in the test on ACHN renal; 87.6% in the test on A498 renal; 0.0711% (active) in the test with CCRF-CEM leukemia; 66.6% in the test with MOLT-4 leukemia.

Take `CC(Br)c1nc2ccccc2cc1C(N)=O` (centres undefined): the growth in the test with HCT-15 colon is 98.9%; in the test with HT29 colon, 105%; in the test with SNB-75 CNS, 88.3%; in the test with SNB-19 CNS, 105%; with U251 CNS, 97.9%; with PC-3 prostate, 103%. The growth with SK-MEL-5 melanoma was 104%; with UACC-62 melanoma, 93.7%; in the test with LOX IMVI melanoma, 85.6%; in the test on SK-MEL-28 melanoma, 107%; in the test with SK-MEL-2 melanoma it was 110%; in the test with SN12C renal it was 90.5%. Also, the growth in the test on UO-31 renal was 92.6%; in the test with TK-10 renal, 96.8%; in the test on ACHN renal, 109%; with A498 renal, 94.7%; in the test on CCRF-CEM leukemia, 84.5%; in the test with MOLT-4 leukemia, 86.4%.

The record behind these values is PubChem BioAssay (NCI).
